Source: PubChem BioAssay (several laboratories)
GAA850 FXN act – increases GAA850 frataxin promoter reporter activity; HEK293 lucGAA850 FXN promoter luciferase reporter, 24 h; percent of 10 µM SAHA response; activation, % at 6 µM; 360,000 tested, 0.56% active; AID 540364;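 active = activation above the average of all compounds screened plus 3 SD, cutoff fixed separately per campaign, cut at about 7.5% in these data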
HSF1 inh – HSF1 inhibition | NIH3T3-HGL HSE-luciferase, MG132-induced, luminescence 8 h; hits give low values | activity change, negative = inhibition, % at 7.5 µM (by protocol) | 300,000 tested, 0.77% active | AID 2098;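 active = more than half of replicate wells show activity change below -50%, luminescence cut by over half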;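 note: luciferase reports HSF-1 transcriptional activity via heat shock element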
HSF1 activator – increases HSF-1 driven luciferase reporter signal | NIH3T3-HGL HSF-1 luciferase reporter, MG132, 8 h; 100% = twice DMSO control signal | activation, % at 9 µM | 300,000 tested, 1.7% active | AID 504408;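 active = mean replicate activation of at least 50% with a set share of replicates each reaching 50%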
AHR act – activates the human aryl hydrocarbon receptor. P35869. AHR-responsive luciferase reporter cells, luminescence. 320,000 tested, 2.5% active. activation, % at 5 µM; in the data active = activation above about 47%
Target sequence (P35869 whole entry, looked up): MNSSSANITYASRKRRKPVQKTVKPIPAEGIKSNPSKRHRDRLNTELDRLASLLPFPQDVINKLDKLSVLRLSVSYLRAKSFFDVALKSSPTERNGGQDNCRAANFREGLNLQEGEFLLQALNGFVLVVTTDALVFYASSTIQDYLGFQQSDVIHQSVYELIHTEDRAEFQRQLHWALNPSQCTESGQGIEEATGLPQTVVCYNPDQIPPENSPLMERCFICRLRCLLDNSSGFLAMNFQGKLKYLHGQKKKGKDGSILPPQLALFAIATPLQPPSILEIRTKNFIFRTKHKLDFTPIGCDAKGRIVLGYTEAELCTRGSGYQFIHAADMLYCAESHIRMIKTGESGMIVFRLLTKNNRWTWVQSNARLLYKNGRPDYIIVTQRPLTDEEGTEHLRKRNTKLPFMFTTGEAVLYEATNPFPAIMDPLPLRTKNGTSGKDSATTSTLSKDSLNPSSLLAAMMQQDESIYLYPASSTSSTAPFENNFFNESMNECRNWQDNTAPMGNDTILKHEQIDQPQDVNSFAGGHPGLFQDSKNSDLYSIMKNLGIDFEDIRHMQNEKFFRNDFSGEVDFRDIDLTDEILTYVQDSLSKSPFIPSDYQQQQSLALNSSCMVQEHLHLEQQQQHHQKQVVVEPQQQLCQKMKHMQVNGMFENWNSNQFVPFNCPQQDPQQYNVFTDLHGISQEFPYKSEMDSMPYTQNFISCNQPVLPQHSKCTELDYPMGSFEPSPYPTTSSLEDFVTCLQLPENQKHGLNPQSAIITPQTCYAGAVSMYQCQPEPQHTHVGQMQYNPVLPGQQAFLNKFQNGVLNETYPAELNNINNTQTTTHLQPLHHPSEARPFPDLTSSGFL
Of the large screens only hits and unclear results are named; the others gave an inactive call. Rows were chosen to be rich in hits. Some 4.6% of all compounds tested hit in one or more screens of this group.

Cc1cc(=O)oc(C)c1C(=O)Nc1cccc2nonc12	none
CNC(=S)N/N=C/c1c2ccccc2c(Cl)c2ccccc12	AHR act 48
Cc1cc2c(=O)n(Cc3ccco3)c(SCC(=O)c3ccc(Cl)s3)nc2s1	HSF1 activator 77.6
Nc1ncc(Br)cc1N=Cc1ccccc1	GAA850 FXN act 9.9
O=C(C1=C(O)C(=O)N(c2ncccn2)C1c1ccc(Cl)cc1)c1ccco1 (centres undefined)	AHR act 75
Cc1ccc(Cn2c(C(=O)NCCCN3CCOCC3)cc3sccc32)cc1	none
CCOc1cc(C(N)=O)cc(Cl)c1OCC	none
COC(=O)c1c(NC(=O)Cc2ccccc2)sc2c1C(C(=O)OC)CC2 (centres undefined)	none
COc1ccc(C(C)=O)cc1CSCc1cc(C(C)=O)ccc1OC	none
COc1ccccc1N1CCN(c2ncnc3c2oc2ccccc23)CC1	none
O=C(NC1=C(Nc2ccc(Cl)cc2)C(=O)c2ccccc2C1=O)c1ccccc1	AHR act 69
Cc1ccc2nc(NC(=O)CSCC(=O)OCC(=O)c3ccccc3)sc2c1	HSF1 inh -67
Cc1ccc(C(=O)Nc2sc(C)c(-c3ccccc3)c2C(N)=O)cc1[N+](=O)[O-]	HSF1 inh -81.5
CC(CCc1ccccc1)NC(=O)c1ccc2nc(N3CCOCC3)sc2c1 (centres undefined)	none
Cc1ccc(S(=O)(=O)NNC(=S)Nc2ccc(Cl)cc2)cc1	none
O=C(O)CN1C(=O)/C(=C\c2cccc(OCc3ccccc3F)c2)SC1=S	HSF1 activator 57.7
O=C(NC1CCCCC1)c1cc(-c2ccc(F)cc2)on1	HSF1 activator 53.8
CCCc1nc(N)c(C#N)c(-c2ccco2)c1CC	none
COc1ccc(-c2cc(-c3ccccc3O)[nH]n2)cc1	HSF1 activator 85
CCOC(=O)c1c(-c2ccccc2)csc1NC(=O)c1cccc(N2C(=O)CCC2=O)c1	HSF1 activator 85
Nc1cnn(Cc2ccccc2F)c1	none
COC(=O)C1CC23C=CCN4CCC5(c6ccccc6NC15C2C)C43 (centres undefined)	none
Cc1cccc(NC(=O)c2cnc3sccn3c2=O)c1	AHR act 68
CCS(=O)(=O)c1ncc(Cl)c(C(=O)Nc2ccc(S(=O)(=O)N3CCCC(C)C3)cc2)n1 (centres undefined)	HSF1 inh -79
Cc1ccc(Nc2cc(-n3cccn3)ncn2)c(C)c1	HSF1 activator 52
COc1ccc(NC(=O)c2sccc2C)cn1	HSF1 activator 70
COc1cccc(N2CCN(C(=S)NCc3ccco3)CC2)c1	HSF1 activator 55
N/C(=N\OC(=O)C1CCCCC1)c1ccncc1	none
O=C(Cc1ccccc1)Nn1c(O)c(/C=C2\C=Nc3ccccc32)sc1=S	AHR act 76.2
S=C1NC2=C(CCCC2=C2SCCCS2)C(c2ccccc2)N1 (centres undefined)	none
CC(=O)NNC(=O)CN1C(=O)/C(=C/c2ccccc2)SC1=S	none
FC(F)(F)c1cccc(Cc2noc(CN3CCCCC3c3ccccn3)n2)c1 (centres undefined)	none
Cc1ccc2oc(-c3cccc(NC(=O)c4ccc(Br)o4)c3)nc2c1	AHR act 60
COC(=O)c1cc(-c2ccc(OC)cc2)n[nH]1	none
Nc1ccc(NC(=O)c2cccs2)cc1	none
COc1ccccc1NC(=S)NCc1ccccn1	none
CCCCn1nc(NC(=O)c2cccs2)c2cc3ccccc3nc21	none
Cc1ccc(-n2nc3c(=O)n(C(C)C(=O)NCc4ccco4)nc(C)c3c2C)cc1 (centres undefined)	none
O=C(CC1Nc2ccccc2NC1=O)Nc1cc(Cl)cc(Cl)c1 (centres undefined)	AHR act 48
O=C(N/N=C\c1cccs1)c1sccc1-n1cccc1	AHR act 66.5
CN(Cc1cccc2cnccc12)C(=O)c1cc(COc2ccc(F)cc2Cl)on1	none
O=C(COC(=O)c1ccc([N+](=O)[O-])o1)Nc1ccc(N2CCOCC2)cc1	none (no result: HSF1 inh, HSF1 activator)
COC(=O)CNC(c1ccccc1)c1cc(Br)ccc1NC(=O)CCN1CCOCC1 (centres undefined)	none
Cc1oncc1C(=O)Nc1ccc(C(F)(F)F)cc1	AHR act 67
Oc1ccc(Br)cc1-c1cc(-c2ccccc2F)[nH]n1	AHR act 56
NS(=O)(=O)c1ccc(NC(=S)N2CCC(Cc3ccccc3)CC2)cc1	none
COc1ccc(C(CC(=O)Nc2nccs2)n2cccc2)cc1 (centres undefined)	HSF1 activator 58
CC1(c2ccccc2)CC(c2ccccc2)=Nc2ccccc2N1 (centres undefined)	none
